Test systems include SK-MEL-2 melanoma; EKVX NSCLC; SN12C renal; UO-31 renal; TK-10 renal; ACHN renal; CAKI-1 renal; A498 renal; MOLT-4 leukemia; RPMI-8226 leukemia; OVCAR-8 ovarian; OVCAR-5 ovarian; OVCAR-4 ovarian; SK-OV-3 ovarian; IGROV1 ovarian; OVCAR-3 ovarian; HS 578T breast; NCI/ADR-RES ovarian; SR leukemia; CCRF-CEM leukemia.
Holding throughout (experiment): NCI-60 one-dose screen, 48 h (100 = growth as untreated, 0 = no growth, -100 = all killed)
What all share (conditions): 10 µM unless noted

SMILES strings stand for the structures. Compounds without any hit were thinned out: in the full panel of roughly 83,000, 20% have a hit.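 Testing used 96-well plates and a 48-hour single-concentration exposure. Example: -40 means 40% of the starting cells died.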 A number with no mark means an inactive call. Calls of active or inactive are those of the source. The calls were made as follows: active = growth percent below 10; inactive = the rest.

As for `Cc1cccc(Cc2cnc(NC(=O)c3ccc4nnsc4c3)s2)c1`, the growth is 82.7% with SK-MEL-2 melanoma; 87.4% with EKVX NSCLC; 92.9% with SN12C renal; 78.5% with UO-31 renal; 80.9% with TK-10 renal; 70.3% with ACHN renal. For the same molecule, the growth in the assay on CAKI-1 renal was 60.2%; in the assay on A498 renal, 106%; in the assay with MOLT-4 leukemia, 90.2%; with RPMI-8226 leukemia, 76.4%; in the assay with OVCAR-8 ovarian, 96.5%; with OVCAR-5 ovarian it was 84.4%. The growth is 98.3% with OVCAR-4 ovarian; 91.8% in the assay on SK-OV-3 ovarian; 97.9% in the assay with IGROV1 ovarian; 104% in the assay with OVCAR-3 ovarian; 109% with HS 578T breast; 90% in the assay on NCI/ADR-RES ovarian.
For the molecule `CCCCCS(=O)(=O)Nc1ccc(C(=O)O)cc1`, the growth was 100% in the assay with EKVX NSCLC; 101% with SN12C renal; 97.9% with UO-31 renal; 92.1% in the assay on TK-10 renal; 104% with ACHN renal; 102% in the assay on CAKI-1 renal. The growth was 104% in the assay with A498 renal; 95.7% with SR leukemia; 106% with OVCAR-8 ovarian; 111% in the assay on OVCAR-5 ovarian; 103% in the assay with OVCAR-4 ovarian; 99.2% in the assay with SK-OV-3 ovarian. In addition, the growth in the assay on IGROV1 ovarian was 101%; in the assay on OVCAR-3 ovarian, 110%; with HS 578T breast it was 110%; in the assay on NCI/ADR-RES ovarian it was 102%.
In the case of `COc1cc(C2CC(=O)Nc3c2c(C)nn3-c2nc3ccccc3[nH]2)c(OC)c(OC)c1OC` (stereo unspecified), the growth in the assay with EKVX NSCLC was 86.4%; with SN12C renal, 73.9%; in the assay with UO-31 renal it was 62.3%; in the assay on TK-10 renal, 12.5%; with ACHN renal it was 86.6%; with CAKI-1 renal it was 43.6%. The growth with A498 renal was -9.27% (active); in the assay on CCRF-CEM leukemia, 39.6%; in the assay on MOLT-4 leukemia, 20.3%; in the assay with RPMI-8226 leukemia, 55.1%; in the assay with OVCAR-8 ovarian it was 47.4%; with OVCAR-5 ovarian, 104%. For the same molecule, the growth was 73.1% in the assay with OVCAR-4 ovarian; 40% in the assay with SK-OV-3 ovarian; 76.9% in the assay on IGROV1 ovarian; 12.2% with OVCAR-3 ovarian; 25.5% with HS 578T breast; 57.7% with NCI/ADR-RES ovarian.
Take `COc1cccc(-c2nn(-c3ccccc3)cc2-c2ccnc(NCCNC(=O)c3ccccc3)c2)c1`: the growth is 66.6% with EKVX NSCLC; 71.4% with SN12C renal; 49.7% in the assay with UO-31 renal; 90.1% in the assay with TK-10 renal; 74.1% with ACHN renal; 68% in the assay with CAKI-1 renal. Besides, the growth in the assay with A498 renal is 46.6%; in the assay on CCRF-CEM leukemia, 48.7%; in the assay with SR leukemia, -12.5% (active); in the assay with RPMI-8226 leukemia it was 42.3%; in the assay on OVCAR-8 ovarian it was 43.8%; with OVCAR-5 ovarian it was 102%. Besides, the growth with OVCAR-4 ovarian was 53.7%; in the assay on SK-OV-3 ovarian, 65.3%; with IGROV1 ovarian it was 79.6%; in the assay with OVCAR-3 ovarian, 63.1%; in the assay with HS 578T breast, 68.5%; in the assay with NCI/ADR-RES ovarian, 46.6%.
For `CCN(CC)CCN1CC(O)=C(c2nc(-c3ccc(Cl)cc3)cs2)C1=N`, the growth in the assay with EKVX NSCLC was 82.8%; in the assay on SN12C renal it was 64.5%; in the assay on UO-31 renal it was -24.7% (active); in the assay with TK-10 renal, 89.2%; in the assay on ACHN renal, 42.5%; in the assay on CAKI-1 renal it was 43.2%. The growth was 56.5% in the assay with A498 renal; 1.18% (active) with MOLT-4 leukemia; 13.6% with RPMI-8226 leukemia; 44.6% in the assay with OVCAR-8 ovarian; 66.4% in the assay with OVCAR-5 ovarian; 84.6% in the assay with OVCAR-4 ovarian. Further, the growth was 101% in the assay on SK-OV-3 ovarian; 40.8% in the assay on IGROV1 ovarian; 80.5% with OVCAR-3 ovarian; 47.2% in the assay on HS 578T breast; 69.4% with NCI/ADR-RES ovarian.
Consider `CC(=O)c1nc(Nc2ccc(C)cc2)sc1C`, for which the growth in the assay with EKVX NSCLC was 74.4%; with SN12C renal it was 102%; in the assay with UO-31 renal, 81.6%; in the assay with TK-10 renal, 120%; in the assay with ACHN renal, 102%; with CAKI-1 renal, 87.9%. Further, the growth in the assay on A498 renal was 66.2%; in the assay on CCRF-CEM leukemia, 95.6%; in the assay on MOLT-4 leukemia, 96.1%; with RPMI-8226 leukemia, 96.2%; in the assay on OVCAR-8 ovarian, 95%; in the assay with OVCAR-5 ovarian, 97%. The growth was 110% in the assay on OVCAR-4 ovarian; 97.8% in the assay on SK-OV-3 ovarian; 86.9% in the assay on IGROV1 ovarian; 97.5% in the assay on OVCAR-3 ovarian; 90.1% with HS 578T breast; 99.4% with NCI/ADR-RES ovarian.
As for `COc1ccc(-c2cc(-c3cc(OC)ccc3OC)nc(SCC(=O)c3ccccc3)c2C#N)cc1`, the growth in the assay with EKVX NSCLC was 100%; in the assay on SN12C renal, 93.7%; with UO-31 renal, 81.9%; in the assay with TK-10 renal, 114%; with ACHN renal it was 91.6%; in the assay with CAKI-1 renal, 95.3%. Further, the growth with A498 renal was 93.9%; with CCRF-CEM leukemia it was 111%; with SR leukemia, 83.3%; in the assay with RPMI-8226 leukemia it was 105%; in the assay with OVCAR-8 ovarian, 96.6%; in the assay with OVCAR-5 ovarian it was 103%. For the same molecule, the growth in the assay with OVCAR-4 ovarian is 91.8%; in the assay on SK-OV-3 ovarian, 86.7%; in the assay on IGROV1 ovarian it was 97.3%; in the assay on OVCAR-3 ovarian, 108%; in the assay with HS 578T breast it was 97.3%; in the assay on NCI/ADR-RES ovarian, 93.1%.
On to `NC1=NCc2nc3ccccc3c(=O)n2C1`, for which the growth in the assay with EKVX NSCLC was 107%; in the assay on SN12C renal, 98%; in the assay on UO-31 renal it was 70.1%; in the assay on TK-10 renal, 106%; in the assay with ACHN renal it was 99.5%; in the assay with CAKI-1 renal, 92.7%. In addition, the growth was 110% in the assay with A498 renal; 91.2% with MOLT-4 leukemia; 93.1% in the assay on SR leukemia; 79.1% with RPMI-8226 leukemia; 102% in the assay with OVCAR-8 ovarian; 85.8% in the assay on OVCAR-5 ovarian. Besides, the growth in the assay with OVCAR-4 ovarian is 106%; with SK-OV-3 ovarian it was 117%; in the assay on IGROV1 ovarian it was 101%; with OVCAR-3 ovarian it was 101%; in the assay with HS 578T breast it was 111%; with NCI/ADR-RES ovarian, 96.8%.
With `O=C(Nc1cccc(Cl)c1)c1cc(N=Nc2ccc([N+](=O)[O-])cc2Cl)ccc1O`, the growth is 70.2% in the assay with EKVX NSCLC; 82.1% with SN12C renal; 38.7% with UO-31 renal; 136% in the assay on TK-10 renal; 82.4% in the assay on ACHN renal; 100% in the assay on CAKI-1 renal. Besides, the growth in the assay with A498 renal was 69.5%; in the assay with CCRF-CEM leukemia, 21.3%; in the assay on SR leukemia, 20.7%; in the assay with RPMI-8226 leukemia, 3.54% (active); with OVCAR-8 ovarian it was 15.6%; with SK-OV-3 ovarian, 93.1%. Also, the growth in the assay with IGROV1 ovarian was 22.9%; in the assay with HS 578T breast it was 54%; in the assay with NCI/ADR-RES ovarian, 67.6%.
